# In ChEMBL document CHEMBL4513216, “Probing the Open Global Health Chemical Diversity Library for Multistage-Active Starting Points for Next-Generation Antimalarials” (ACS Infect Dis, 2020):
# Hit rate of the full screen: of about 69,000 compounds, about 8,600 (12%) showed an effect of 50% or more. The full list was thinned out, with strong results kept by preference.
# Tested on: Plasmodium berghei
# Test: Screen against P. berghei liver stage (PbLuc), transformed with Luciferase, at 10uM
# Format: functional, HepG2
# Conditions: tested at 10 uM
row,Structure (SMILES),INHIBITION
1,NC(=O)c1cncc(Oc2cccc(CN3CCCC3)c2Cl)n1,24.4%
2,COc1cccc(CN(C)C(=O)CSc2ccc3c(c2)OCCO3)c1,-45.8%
3,CC(C)(C)C(=O)N1CC(=O)N(Cc2ccco2)CC(O)C1 (stereo not drawn),40.4%
4,Cc1ccc(C(=O)N2CCC3(CCN3Cc3ccc(F)cc3)C2)cn1 (stereo not drawn),62.9%
5,CNCc1cc(F)ccc1Oc1ccc(Cl)cc1,35.2%
6,Cc1ccc(-n2nnnc2SCN2CCCCC2=O)cc1C,63.8%
7,CC(C)C1SCC(=O)Nc2c1cnn2-c1ccc(Cl)cc1 (stereo not drawn),78%
8,CN1N=C(c2nc(Cc3cccc(Br)c3)no2)CCC1=O,25.4%
9,Cc1cc(=O)n(CCNC(=O)c2ccccc2Cl)cn1,-62.1%
10,CC(O)c1cccc(N2CCC3(CC2)Nc2ccccc2NC3=O)n1 (stereo not drawn),0.705%
11,CN1CCC(O)(CNCc2ccc(F)c(C(F)(F)F)c2)CC1,48.4%
12,CCn1cc(-n2cc3nc(N(C)C)[nH]cc-3c2=O)cn1,-13%
13,CCCc1nnc(NCCc2noc(C3CC3)n2)o1,16.5%
14,Cc1nc(C2CCCN2C(=O)CN(C)Cc2ccccc2)no1 (stereo not drawn),34%
15,CN(C)CCNC(=O)c1sccc1N(C)S(=O)(=O)c1ccc(Cl)cc1,54%
16,COCC(=O)N1CCN(S(=O)(=O)c2ccccc2)[C@@H](C(=O)OC)C1,-33%
17,C[C@@H]1CCC[C@H](C)N1CC(=O)N1CCc2[nH]c(-c3ccccc3)nc2C1,64.8%
18,COc1cccc(CN(C)CC(=O)NC2(C)CCS(=O)(=O)C2)c1 (stereo not drawn),-27.9%
19,c1ccc(CN2CCc3c(CNc4nccs4)n[nH]c3C2)nc1,34.4%
20,N#Cc1ccc(N2CCCC(CO)(CCOc3ccccc3)C2)nc1 (stereo not drawn),59.1%
21,Cc1cc(N2CCCC2)c(C#N)c(C)n1,4.62%
22,c1cc(CN2C[C@@H]3OCCN(CC4CCCO4)[C@@H]3C2)ccn1 (stereo partly drawn),-1.55%
23,CNc1nc2cn(-c3cccc(OC)c3)c(=O)c-2c[nH]1,-98.45%
24,CCCc1cc(=O)n(CC(=O)NCCOC)c(-n2nc(C)cc2C)n1,28.7%
25,COC1CCN(c2cc(C(C)C)nc3ccnn23)C1 (stereo not drawn),7.6%
26,O=C(O)c1cc2c(nc1N1CCOCC1)CCN(C1CCOC1)CC2 (stereo not drawn),-12.1%
27,CC(C)C(NC(=O)Cn1ccc(=O)n(C)c1=O)c1ccc(F)cc1 (stereo not drawn),53.8%

row,Structure (SMILES),INHIBITION
1,c1ccc2ncc(CC3CCNC3)cc2c1 (stereo not drawn),35%
2,Cn1nc2c(cc1=O)CN(c1nc3ccccc3s1)CC2,-80.7%
3,CCOCC1CN(S(=O)(=O)N(C)C)Cc2cnn(CC3CC3)c21 (stereo not drawn),-57.7%
4,CCc1[nH]c2c(CNc3nc(C)cc(NC)n3)cc(C)cc2c1C,85.1%
5,Cc1cc(C)n(C2CCCN(C(=O)Cc3cn4ccsc4n3)C2)n1 (stereo not drawn),-15.52%
6,Cc1c(F)cccc1S(=O)(=O)N(C)CC(C)O (stereo not drawn),-37.6%
7,CC(C)(CO)NCc1ccc(OCc2ccc3c(c2)OCCO3)cc1,13.5%
8,COc1ncccc1C(=O)NC1CCOc2ccccc21 (stereo not drawn),33.3%
9,CN(CCCc1nccn1C)c1nccc(-c2cc(C(=O)O)ccn2)n1,14%
10,Cc1noc(CN2CC=C(c3c[nH]c4ncccc34)CC2)n1,74.7%
11,Cc1ncc(-c2ccncc2)c(C2CCN(C(=O)c3ccco3)CC2)n1,-21%
12,CCOC(=O)N1CCC(Oc2ccc(C(F)(F)F)cn2)CC1,-16.4%
13,Cc1cc(NCCCNS(C)(=O)=O)nc2ccccc12,62%
14,CC(C)COCC1CN(C(=O)c2cscn2)Cc2ncn(C)c21 (stereo not drawn),34.9%
15,N#Cc1cccc(OCCN2CCC(C(=O)N3CCOCC3)CC2)c1,55.4%
16,CCNc1cc2c(nn1)CCN(C(=O)c1ccc(C(N)=O)cc1)C2,41.65%
17,Cc1ccc(CN2C(=O)OCC2CO)c2ccccc12 (stereo not drawn),40.3%
18,COC(=O)c1ccoc1CN(C)CC(=O)NC1CCS(=O)(=O)C1 (stereo not drawn),17.9%
19,CCn1c(O)c(C(C)=O)c2cc(C)ccc21,33.4%
20,CCc1ccc(C(=O)Nc2cccc(CN3CCCC3C(N)=O)c2)cc1 (stereo not drawn),-40.7%
21,c1cc(C2CCN(Cc3nc(-c4ccsc4)no3)CC2)[nH]n1,8.12%
22,CCn1c(CN(C)C(=O)c2ccc(N(C)C)nc2)nc2ccccc21,-17.4%
23,O=C(NCCCn1cccn1)N1CCCC1c1cccs1 (stereo not drawn),25.2%
24,Cn1nccc1-c1cccc(CC2CCN(S(C)(=O)=O)C2)n1 (stereo not drawn),12.905%
25,c1cnc(N2CCN3C[C@H](Oc4cncnc4)C[C@H]3C2)nc1,34.5%
26,COc1ccccc1CN1CCc2c(nc(-c3ccccn3)[nH]c2=O)C1,25.6%
